Assay results taken from PubChem BioAssay AID1159580 (chemical genetic matrix, 2015).
In all, about 5,500 compounds went through this assay and about 2,000 (36%) were called active. Roughly 18% stayed inconclusive and do not appear here. No stated cut-off is given here; in the data, active means normalized growth mostly below about 0.91 (no sharp cut-off); inconclusive means no clear call, values can overlap the other calls; inactive means mostly above about 0.92. The list shows a part of the results.

Experiment: chemical genetic growth profiling, strain panel (AID 1159580);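 further: tested at 20 µM; growth read once vehicle control cultures reached saturation at 30 °C; 1 = growth at the plate median or of vehicle wells; lower values mean less growth of the strain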
Details: growth OD
[1] = S. cerevisiae deletion strains, locus YAL013W, strain DEP1, hits give low values
[2] = S. cerevisiae deletion strains, locus YBR021W, strain FUR4, hits give low values
[3] = S. cerevisiae deletion strains, locus YBR229C, strain ROT2, hits give low values
[4] = S. cerevisiae deletion strains, locus YCL029C, strain bik1, hits give low values
[5] = S. cerevisiae deletion strains, locus YDL035C, strain GPR1, hits give low values
[6] = S. cerevisiae deletion strains, locus YDL074C, strain BRE1, hits give low values
[7] = S. cerevisiae deletion strains, locus YDL101C, strain DUN1, hits give low values
[8] = S. cerevisiae deletion strains, locus YDL134C, strain PPH21, hits give low values
[9] = S. cerevisiae deletion strains, locus YDL185W, strain tfp1, hits give low values
[10] = S. cerevisiae deletion strains, locus YDL192W, strain arf1, hits give low values
[11] = S. cerevisiae deletion strains, locus YDR101C, strain arx1, hits give low values
[12] = S. cerevisiae deletion strains, locus YDR162C, strain NBP2, hits give low values
[13] = S. cerevisiae deletion strains, locus YDR318W, strain mcm21, hits give low values
[14] = S. cerevisiae deletion strains, locus YDR388W, hits give low values
[15] = S. cerevisiae deletion strains, locus YDR502C, strain sam2, hits give low values
[16] = S. cerevisiae deletion strains, locus YEL061C, strain CIN8, hits give low values
[17] = S. cerevisiae deletion strains, locus YER110C, hits give low values
[18] = S. cerevisiae deletion strains, locus YER155C, strain BEM2, hits give low values
[19] = S. cerevisiae deletion strains, locus YER167W, strain BCK2, hits give low values
[20] = S. cerevisiae deletion strains, locus YGL078C, strain dbp3, hits give low values
[21] = S. cerevisiae deletion strains, locus YGL086W, strain mad1, hits give low values
[22] = S. cerevisiae deletion strains, locus YGL248W, strain PDE1, hits give low values
[23] = S. cerevisiae deletion strains, locus YGR078C, strain PAC10, hits give low values
[24] = S. cerevisiae deletion strains, locus YGR135W, strain pre9, hits give low values
[25] = S. cerevisiae deletion strains, locus YGR252W, strain gcn5, hits give low values
[26] = S. cerevisiae deletion strains, locus YHR030C, strain SLT2, hits give low values
[27] = S. cerevisiae deletion strains, locus YHR079C, strain IRE1 (second series), hits give low values
[28] = S. cerevisiae deletion strains, locus YHR094C, strain hxt1, hits give low values
[29] = S. cerevisiae deletion strains, locus YHR129C, strain ARP1, hits give low values
[30] = S. cerevisiae deletion strains, locus YHR200W, strain rpn10, hits give low values
[31] = S. cerevisiae deletion strains, locus YIL066C, strain RNR3, hits give low values
[32] = S. cerevisiae deletion strains, locus YIL073C, strain SPO22, hits give low values
[33] = S. cerevisiae deletion strains, locus YIL125W, strain kgd1, hits give low values
[34] = S. cerevisiae deletion strains, locus YIR030C, strain dcg1, hits give low values
[35] = S. cerevisiae deletion strains, locus YJL095W, strain BCK1, hits give low values
[36] = S. cerevisiae deletion strains, locus YJL134W, strain LCB3, hits give low values
[37] = S. cerevisiae deletion strains, locus YJL168C, strain set2, hits give low values
[38] = S. cerevisiae deletion strains, locus YJL187C, strain SWE1 (second series), hits give low values
[39] = S. cerevisiae deletion strains, locus YJR043C, strain POL32, hits give low values
[40] = S. cerevisiae deletion strains, locus YKL009W, strain mrt4, hits give low values
[41] = S. cerevisiae deletion strains, locus YKL068W, hits give low values
[42] = S. cerevisiae deletion strains, locus YKL085W, strain MDH1 (second series), hits give low values
[43] = S. cerevisiae deletion strains, locus YKL085W, strain MDH1, hits give low values
[44] = S. cerevisiae deletion strains, locus YKR001C, strain vps1, hits give low values
[45] = S. cerevisiae deletion strains, locus YLR039C, strain RIC1, hits give low values
[46] = S. cerevisiae deletion strains, locus YLR058C, strain SHM2, hits give low values
[47] = S. cerevisiae deletion strains, locus YLR102C, strain apc9, hits give low values
[48] = S. cerevisiae deletion strains, locus YLR262C, strain YPT6, hits give low values
[49] = S. cerevisiae deletion strains, locus YLR268W, strain sec22, hits give low values
[50] = S. cerevisiae deletion strains, locus YLR330W, strain CHS5, hits give low values
[51] = S. cerevisiae deletion strains, locus YLR342W, strain FKS1 (second series), hits give low values
[52] = S. cerevisiae deletion strains, locus YLR371W, strain rom2, hits give low values
[53] = S. cerevisiae deletion strains, locus YLR418C, strain cdc73, hits give low values
[54] = S. cerevisiae deletion strains, locus YML016C, strain PPZ1, hits give low values
[55] = S. cerevisiae deletion strains, locus YML032C, strain rad52, hits give low values
[56] = S. cerevisiae deletion strains, locus YML124C, strain tub3, hits give low values
[57] = S. cerevisiae deletion strains, locus YMR078C, strain ctf18, hits give low values
[58] = S. cerevisiae deletion strains, locus YMR223W, strain ubp8, hits give low values
[59] = S. cerevisiae deletion strains, locus YMR263W, strain SAP30, hits give low values
[60] = S. cerevisiae deletion strains, locus YMR307W, strain GAS1, hits give low values
[61] = S. cerevisiae deletion strains, locus YNL067W, strain RPL9B, hits give low values
[62] = S. cerevisiae deletion strains, locus YNL153C, strain GIM3, hits give low values
[63] = S. cerevisiae deletion strains, locus YNL233W, strain BNI4, hits give low values
[64] = S. cerevisiae deletion strains, locus YNL250W, strain rad50, hits give low values
[65] = S. cerevisiae deletion strains, locus YNL271C, strain bni1, hits give low values
[66] = S. cerevisiae deletion strains, locus YNL298W, strain CLA4, hits give low values
[67] = S. cerevisiae deletion strains, locus YNL307C, strain MCK1, hits give low values
[68] = S. cerevisiae deletion strains, locus YNL322C, strain KRE1, hits give low values
[69] = S. cerevisiae deletion strains, locus YNR052C, strain pop2, hits give low values
[70] = S. cerevisiae deletion strains, locus YOL012C, strain htz1
[71] = S. cerevisiae deletion strains, locus YOL147C, strain pex11, hits give low values
[72] = S. cerevisiae deletion strains, locus YOR061W, strain CKA2, hits give low values
[73] = S. cerevisiae deletion strains, locus YOR069W, strain VPS5, hits give low values
[74] = S. cerevisiae deletion strains, locus YOR136W, strain idh2, hits give low values
[75] = S. cerevisiae deletion strains, locus YOR144C, strain elg1, hits give low values
[76] = S. cerevisiae deletion strains, locus YOR184W, strain ser1, hits give low values
[77] = S. cerevisiae deletion strains, locus YOR316C, strain cot1, hits give low values
[78] = S. cerevisiae deletion strains, locus YPR119W, strain clb2, hits give low values
[79] = S. cerevisiae deletion strains, locus YPR141C, strain kar3, hits give low values
[80] = S. cerevisiae deletion strains, locus YPR163C, strain tif3, hits give low values
[81] = S. cerevisiae deletion strains, locus YPR167C, strain met16, hits give low values
[82] = S. cerevisiae deletion strains, strain wtn01, hits give low values

Measured: normalized growth

NCC(CC(=O)O)c1ccc(Cl)s1 (stereo not drawn)
inactive: [1] 0.991 | [2] 0.96 | [3] 0.99 | [4] 0.985 | [5] 0.994 | [6] 1.02 | [7] 0.992 | [8] 0.982 | [9] 0.978 | [10] 0.987 | [11] 0.998 | S. cerevisiae deletion strains, locus YDR150W, strain NUM1, hits give low values 1 | [12] 1.03 | [13] 0.968 | [14] 0.99 | [15] 0.996 | [16] 0.994 | [17] 0.979 | [18] 1 | [19] 0.973 | [20] 0.995 | [21] 0.958 | [22] 0.987 | [23] 0.994 | [24] 0.974 | S. cerevisiae deletion strains, locus YGR229C, strain SMI1, hits give low values 0.958 | [25] 0.926 | [26] 0.989 | [27] 0.992 | [28] 0.991 | [29] 0.99 | [30] 0.978 | [31] 0.979 | [32] 0.959 | [33] 1.01 | [34] 0.993 | [35] 0.991 | [36] 0.989 | [37] 0.996 | [38] 0.999 | [39] 0.964 | S. cerevisiae deletion strains, locus YJR075W, strain HOC1, hits give low values 1.06 | [40] 1 | [41] 0.989 | [42] 1.02 | [43] 1.02 | S. cerevisiae deletion strains, locus YKL190W, strain CNB1, hits give low values 0.997 | [44] 0.947 | [45] 1.01 | [46] 0.985 | [47] 0.998 | [48] 1.03 | [49] 0.988 | [50] 0.993 | [51] 0.978 | [52] 0.986 | [53] 0.914 | [54] 0.984 | [55] 0.963 | [56] 0.979 | [57] 0.989 | [58] 0.958 | [59] 1.01 | [60] 0.959 | [61] 1.02 | S. cerevisiae deletion strains, locus YNL128W, strain TEP1, hits give low values 1.02 | [62] 1.02 | [63] 0.989 | [64] 0.995 | [65] 0.988 | [66] 0.988 | [67] 0.954 | [68] 0.999 | [69] 0.981 | S. cerevisiae deletion strains, locus YOL006C, strain TOP1, hits give low values 0.973 | [70] 1.87 | [71] 0.998 | [72] 0.997 | [73] 0.983 | [74] 0.981 | [75] 0.987 | [76] 0.94 | [77] 0.992 | S. cerevisiae deletion strains, locus YPL055C, strain LGE1, hits give low values 1.05 | S. cerevisiae deletion strains, locus YPL241C, strain CIN2, hits give low values 0.993 | [78] 0.994 | [79] 0.982 | [80] 0.991 | [81] 0.99 | [82] 0.988 | S. cerevisiae strains, strain wild type, hits give low values 0.979

COC(=O)[C@]1(C)CC[C@]2(C)CC[C@]3(C)C4=CCc5c(cc(O)c(O)c5C)[C@]4(C)CC[C@@]3(C)C2C1 (stereo partly drawn)
inactive: [1] 0.992 | [2] 0.985 | [3] 0.989 | [4] 0.98 | [5] 0.968 | [6] 0.915 | [7] 0.975 | [8] 1.01 | [9] 0.984 | [10] 0.968 | [11] 0.947 | [12] 0.992 | [13] 0.994 | [14] 0.983 | [15] 0.961 | [16] 0.991 | [17] 0.978 | [18] 0.992 | [19] 0.992 | [20] 0.981 | [21] 0.94 | [22] 0.985 | [23] 0.971 | [24] 0.99 | [25] 1.09 | [26] 0.994 | [27] 0.982 | [28] 0.978 | [29] 0.962 | [30] 0.986 | [31] 0.969 | [32] 0.983 | [33] 0.975 | [34] 0.982 | [35] 0.958 | [36] 0.991 | [37] 0.978 | [38] 0.961 | [39] 0.989 | [40] 1.03 | [41] 0.977 | [42] 0.977 | [43] 0.977 | [44] 0.937 | [45] 0.945 | [46] 0.983 | [47] 0.984 | [48] 0.938 | [49] 0.939 | [50] 0.988 | [51] 0.953 | [52] 0.955 | [54] 0.982 | [55] 1.01 | [56] 0.98 | [57] 0.958 | [58] 0.984 | [59] 0.998 | [60] 0.954 | [61] 0.998 | [62] 0.973 | [63] 0.951 | [64] 0.977 | [65] 0.979 | [66] 1.01 | [67] 0.962 | [68] 0.993 | [69] 0.985 | [70] 1.1 | [71] 0.998 | [72] 0.981 | [73] 0.984 | [74] 0.966 | [75] 0.973 | [76] 0.902 | [77] 0.983 | [78] 0.971 | [79] 0.968 | [80] 0.968 | [81] 0.976 | [82] 0.929
active: [53] 0.802
